# Experimental data reported in publication PMC7862700, “An all-to-all approach to the identification of sequence-specific readers for epigenetic DNA modifications on cytosine”.
# How the values were obtained:
# Test in all cases: DAPPL (digital affinity profiling via proximity ligation, sequencing); 10 mM Tris-HCl pH 7.5, 50 mM NaCl, 1 mM DTT, 4% glycerol, room temperature, 30 min; GST-TFs on glutathione beads, 16-mer random dsDNA library, 0.1% formaldehyde crosslink after washing; high values mean tight binding
# [1] = target: T1, FLI1 (Homo sapiens, UniProt Q01543 1-452); conditions: protein: recombinant; tags: N-terminal GST; dsDNA, one strand shown
# T1 sequence: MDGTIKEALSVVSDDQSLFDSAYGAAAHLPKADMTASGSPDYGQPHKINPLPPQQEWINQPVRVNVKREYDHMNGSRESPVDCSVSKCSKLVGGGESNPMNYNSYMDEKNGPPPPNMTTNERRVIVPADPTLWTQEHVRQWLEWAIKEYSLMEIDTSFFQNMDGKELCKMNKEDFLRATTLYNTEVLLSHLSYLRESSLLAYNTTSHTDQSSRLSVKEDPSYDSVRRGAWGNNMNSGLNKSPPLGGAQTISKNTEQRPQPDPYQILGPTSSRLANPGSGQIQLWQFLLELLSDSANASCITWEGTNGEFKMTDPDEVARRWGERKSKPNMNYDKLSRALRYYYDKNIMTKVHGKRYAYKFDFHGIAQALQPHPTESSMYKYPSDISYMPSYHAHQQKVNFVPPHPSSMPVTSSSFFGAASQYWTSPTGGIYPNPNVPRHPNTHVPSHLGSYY
# Procedure, shortened: (§1)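 Each value of binding signal is a hexamer's read frequency for a factor divided by the same hexamer's frequency in the tag-only sample. Barcoded, bead-captured GST fusions of human transcription factors made in yeast were pooled with that sample and incubated with 200 nmole of a random double-stranded 16-mer DNA library in Tris/NaCl/DTT/glycerol buffer at room temperature for 30 min. Washing, 0.1% formaldehyde crosslinking, proximity ligation, PCR and Illumina NextSeq500 sequencing followed.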
# [2] = target: T2, ELK1 (Homo sapiens, UniProt P19419 1-428); conditions: protein: recombinant; tags: N-terminal GST; dsDNA, one strand shown
# T2 sequence: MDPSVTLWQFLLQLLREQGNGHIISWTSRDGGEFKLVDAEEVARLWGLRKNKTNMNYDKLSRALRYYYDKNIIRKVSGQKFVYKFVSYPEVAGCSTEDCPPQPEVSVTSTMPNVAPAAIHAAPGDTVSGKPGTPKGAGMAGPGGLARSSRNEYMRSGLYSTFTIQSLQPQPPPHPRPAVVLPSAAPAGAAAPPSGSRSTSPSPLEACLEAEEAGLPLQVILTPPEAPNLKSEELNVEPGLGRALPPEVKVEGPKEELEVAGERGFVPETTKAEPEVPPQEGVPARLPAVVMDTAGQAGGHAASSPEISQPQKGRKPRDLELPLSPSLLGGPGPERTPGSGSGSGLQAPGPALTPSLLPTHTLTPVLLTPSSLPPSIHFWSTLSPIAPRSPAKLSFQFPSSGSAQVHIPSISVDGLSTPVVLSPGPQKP
# Procedure, shortened: as §1
# [3] = target: T3, GABPA (Homo sapiens, UniProt Q06546 1-454); conditions: protein: recombinant; tags: N-terminal GST; dsDNA, one strand shown
# T3 sequence: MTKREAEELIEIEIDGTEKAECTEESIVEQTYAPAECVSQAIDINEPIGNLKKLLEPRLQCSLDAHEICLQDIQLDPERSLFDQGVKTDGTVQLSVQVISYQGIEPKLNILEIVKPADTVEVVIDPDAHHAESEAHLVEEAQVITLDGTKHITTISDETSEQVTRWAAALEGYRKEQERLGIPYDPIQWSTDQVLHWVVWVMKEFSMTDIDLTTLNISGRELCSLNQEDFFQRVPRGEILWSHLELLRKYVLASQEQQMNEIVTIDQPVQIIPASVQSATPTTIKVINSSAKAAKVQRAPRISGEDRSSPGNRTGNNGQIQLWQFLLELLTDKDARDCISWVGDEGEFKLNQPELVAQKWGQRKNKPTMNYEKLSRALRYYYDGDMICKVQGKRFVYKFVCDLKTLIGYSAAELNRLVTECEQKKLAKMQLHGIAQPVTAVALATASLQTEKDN
# Procedure, shortened: as §1
# [4] = target: T4, ERG (Homo sapiens, UniProt P11308 1-479); conditions: protein: recombinant; tags: N-terminal GST; dsDNA, one strand shown
# T4 sequence: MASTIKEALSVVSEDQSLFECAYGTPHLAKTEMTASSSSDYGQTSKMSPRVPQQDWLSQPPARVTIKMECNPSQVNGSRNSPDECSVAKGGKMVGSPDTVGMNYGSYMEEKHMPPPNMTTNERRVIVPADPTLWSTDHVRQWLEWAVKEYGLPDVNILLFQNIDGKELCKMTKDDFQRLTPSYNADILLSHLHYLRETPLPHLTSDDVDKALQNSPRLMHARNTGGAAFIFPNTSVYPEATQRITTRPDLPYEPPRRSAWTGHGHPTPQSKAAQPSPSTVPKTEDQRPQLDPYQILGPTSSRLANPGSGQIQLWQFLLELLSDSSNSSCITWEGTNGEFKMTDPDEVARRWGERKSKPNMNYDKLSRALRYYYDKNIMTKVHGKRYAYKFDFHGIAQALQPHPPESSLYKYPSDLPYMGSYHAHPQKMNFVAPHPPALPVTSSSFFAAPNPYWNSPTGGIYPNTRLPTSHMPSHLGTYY
# Procedure, shortened: as §1
# [5] = target: ELF1 (Homo sapiens, UniProt P32519 1-619); conditions: protein: recombinant; tags: N-terminal GST; dsDNA, one strand shown
# Procedure, shortened: as §1
# [6] = target: T5, EHF (Homo sapiens, UniProt Q9NZC4 1-300); conditions: protein: recombinant; tags: N-terminal GST; dsDNA, one strand shown
# T5 sequence: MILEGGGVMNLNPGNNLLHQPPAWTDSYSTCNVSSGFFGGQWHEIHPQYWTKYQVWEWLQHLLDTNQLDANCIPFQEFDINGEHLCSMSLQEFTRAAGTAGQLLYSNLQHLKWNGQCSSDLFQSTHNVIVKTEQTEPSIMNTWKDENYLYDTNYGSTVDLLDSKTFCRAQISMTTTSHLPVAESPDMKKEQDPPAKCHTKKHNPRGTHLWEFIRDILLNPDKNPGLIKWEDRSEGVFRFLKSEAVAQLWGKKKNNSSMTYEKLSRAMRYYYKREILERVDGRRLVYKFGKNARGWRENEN
# Procedure, shortened: as §1
# [7] = target: SPI1 (Homo sapiens, UniProt P17947 1-270); conditions: protein: recombinant; tags: N-terminal GST; dsDNA, one strand shown
# Procedure, shortened: as §1
# [8] = target: SPIB (Homo sapiens, UniProt Q01892 1-262); conditions: protein: recombinant; tags: N-terminal GST; dsDNA, one strand shown
# Procedure, shortened: as §1
# [9] = target: T6, ELK3 (Homo sapiens, UniProt P41970 1-407); conditions: protein: recombinant; tags: N-terminal GST; dsDNA, one strand shown
# T6 sequence: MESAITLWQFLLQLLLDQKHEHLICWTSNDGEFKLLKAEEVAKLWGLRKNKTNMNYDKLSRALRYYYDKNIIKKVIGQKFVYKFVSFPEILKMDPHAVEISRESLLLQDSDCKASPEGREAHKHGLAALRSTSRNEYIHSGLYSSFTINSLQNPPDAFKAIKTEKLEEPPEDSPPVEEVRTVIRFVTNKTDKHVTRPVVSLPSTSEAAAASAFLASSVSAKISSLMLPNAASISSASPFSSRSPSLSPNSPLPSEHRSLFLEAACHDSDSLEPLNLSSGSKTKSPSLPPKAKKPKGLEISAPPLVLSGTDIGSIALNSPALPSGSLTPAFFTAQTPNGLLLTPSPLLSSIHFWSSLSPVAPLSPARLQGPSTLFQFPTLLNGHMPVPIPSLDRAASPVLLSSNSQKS
# Procedure, shortened: as §1
# [10] = target: ETV5 (Homo sapiens, UniProt P41161 1-510); conditions: protein: recombinant; tags: N-terminal GST; dsDNA, one strand shown
# Procedure, shortened: as §1
# [11] = target: HSF1 (Homo sapiens, UniProt Q00613 1-529); conditions: protein: recombinant; tags: N-terminal GST; chain copies: 3; dsDNA, one strand shown
# Procedure, shortened: as §1
# [12] = target: T7, SPIC (Homo sapiens, UniProt Q8N5J4 1-248); conditions: protein: recombinant; tags: N-terminal GST; dsDNA, one strand shown
# T7 sequence: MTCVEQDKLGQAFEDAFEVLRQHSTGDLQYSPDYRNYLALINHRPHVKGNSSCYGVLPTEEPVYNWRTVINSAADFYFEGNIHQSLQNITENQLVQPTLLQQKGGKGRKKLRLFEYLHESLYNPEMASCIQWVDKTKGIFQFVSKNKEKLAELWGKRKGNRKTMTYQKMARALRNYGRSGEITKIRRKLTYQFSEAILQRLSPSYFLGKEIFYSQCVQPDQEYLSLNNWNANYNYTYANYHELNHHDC
# Procedure, shortened: as §1
# [13] = target: ELF4 (Homo sapiens, UniProt Q99607 1-663); conditions: protein: recombinant; tags: N-terminal GST; dsDNA, one strand shown
# Procedure, shortened: as §1
# [14] = target: T8, ELK4 (Homo sapiens, UniProt P28324-2 1-405); conditions: protein: recombinant; tags: N-terminal GST; dsDNA, one strand shown
# T8 sequence: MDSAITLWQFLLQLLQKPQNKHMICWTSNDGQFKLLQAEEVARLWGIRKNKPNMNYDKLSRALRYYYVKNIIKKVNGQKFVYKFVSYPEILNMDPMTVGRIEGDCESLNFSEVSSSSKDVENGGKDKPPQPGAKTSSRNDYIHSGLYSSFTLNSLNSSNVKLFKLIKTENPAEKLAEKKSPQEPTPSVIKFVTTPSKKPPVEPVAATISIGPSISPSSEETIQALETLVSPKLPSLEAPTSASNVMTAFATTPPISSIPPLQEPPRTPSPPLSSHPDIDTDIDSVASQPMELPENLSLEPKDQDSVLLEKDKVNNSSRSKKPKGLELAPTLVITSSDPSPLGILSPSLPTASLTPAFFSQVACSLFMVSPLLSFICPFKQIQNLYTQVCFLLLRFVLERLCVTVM
# Procedure, shortened: as §1
# [15] = target: T9, ETV2 (Homo sapiens, UniProt O00321 1-342); conditions: protein: recombinant; tags: N-terminal GST; dsDNA, one strand shown
# T9 sequence: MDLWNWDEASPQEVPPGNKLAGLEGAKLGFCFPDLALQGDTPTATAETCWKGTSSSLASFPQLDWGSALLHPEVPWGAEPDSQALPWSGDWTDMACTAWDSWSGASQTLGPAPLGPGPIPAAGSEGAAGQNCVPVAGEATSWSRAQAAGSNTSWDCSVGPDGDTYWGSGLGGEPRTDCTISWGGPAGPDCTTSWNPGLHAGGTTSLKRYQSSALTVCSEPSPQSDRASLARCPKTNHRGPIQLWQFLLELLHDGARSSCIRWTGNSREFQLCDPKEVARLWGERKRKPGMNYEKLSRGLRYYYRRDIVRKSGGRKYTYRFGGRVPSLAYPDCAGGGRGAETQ
# Procedure, shortened: as §1
# [16] = target: T10, ELF3 (Homo sapiens, UniProt P78545 1-371); conditions: protein: recombinant; tags: N-terminal GST; dsDNA, one strand shown
# T10 sequence: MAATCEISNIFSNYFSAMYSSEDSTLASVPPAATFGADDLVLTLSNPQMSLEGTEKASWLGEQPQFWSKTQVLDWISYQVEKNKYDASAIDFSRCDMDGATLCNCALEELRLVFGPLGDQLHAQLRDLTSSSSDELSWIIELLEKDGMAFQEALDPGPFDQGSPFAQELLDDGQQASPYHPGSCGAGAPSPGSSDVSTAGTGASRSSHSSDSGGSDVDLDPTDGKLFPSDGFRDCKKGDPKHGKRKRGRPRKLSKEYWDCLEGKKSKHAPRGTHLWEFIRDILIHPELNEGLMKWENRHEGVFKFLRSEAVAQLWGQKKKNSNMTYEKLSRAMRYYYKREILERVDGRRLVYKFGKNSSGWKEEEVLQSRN
# Procedure, shortened: as §1
# [17] = target: ETV1 (Homo sapiens, UniProt P50549 1-477); conditions: protein: recombinant; tags: N-terminal GST; dsDNA, one strand shown
# Procedure, shortened: as §1
# Sequence of ETV1 (P50549 whole entry): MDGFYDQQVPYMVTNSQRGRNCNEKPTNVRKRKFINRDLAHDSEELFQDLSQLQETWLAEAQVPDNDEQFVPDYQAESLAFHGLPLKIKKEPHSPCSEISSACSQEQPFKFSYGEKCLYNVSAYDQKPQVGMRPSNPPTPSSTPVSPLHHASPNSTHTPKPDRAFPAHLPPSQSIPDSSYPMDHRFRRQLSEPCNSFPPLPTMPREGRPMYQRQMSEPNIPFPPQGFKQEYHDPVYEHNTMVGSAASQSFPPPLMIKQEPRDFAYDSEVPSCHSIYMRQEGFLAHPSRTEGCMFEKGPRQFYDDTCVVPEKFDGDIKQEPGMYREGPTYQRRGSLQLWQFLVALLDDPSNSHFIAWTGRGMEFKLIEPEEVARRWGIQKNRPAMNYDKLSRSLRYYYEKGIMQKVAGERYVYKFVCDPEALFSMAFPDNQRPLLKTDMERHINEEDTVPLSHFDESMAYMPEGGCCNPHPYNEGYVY
# Sequence of SPIB (Q01892 whole entry): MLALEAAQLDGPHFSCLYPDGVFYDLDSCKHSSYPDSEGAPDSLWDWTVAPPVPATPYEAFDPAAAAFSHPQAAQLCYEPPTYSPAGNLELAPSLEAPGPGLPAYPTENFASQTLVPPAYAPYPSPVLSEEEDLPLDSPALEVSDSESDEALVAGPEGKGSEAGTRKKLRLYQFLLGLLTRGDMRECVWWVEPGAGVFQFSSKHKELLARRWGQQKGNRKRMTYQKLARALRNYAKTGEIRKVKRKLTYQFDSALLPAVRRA
# Sequence of HSF1 (Q00613 whole entry): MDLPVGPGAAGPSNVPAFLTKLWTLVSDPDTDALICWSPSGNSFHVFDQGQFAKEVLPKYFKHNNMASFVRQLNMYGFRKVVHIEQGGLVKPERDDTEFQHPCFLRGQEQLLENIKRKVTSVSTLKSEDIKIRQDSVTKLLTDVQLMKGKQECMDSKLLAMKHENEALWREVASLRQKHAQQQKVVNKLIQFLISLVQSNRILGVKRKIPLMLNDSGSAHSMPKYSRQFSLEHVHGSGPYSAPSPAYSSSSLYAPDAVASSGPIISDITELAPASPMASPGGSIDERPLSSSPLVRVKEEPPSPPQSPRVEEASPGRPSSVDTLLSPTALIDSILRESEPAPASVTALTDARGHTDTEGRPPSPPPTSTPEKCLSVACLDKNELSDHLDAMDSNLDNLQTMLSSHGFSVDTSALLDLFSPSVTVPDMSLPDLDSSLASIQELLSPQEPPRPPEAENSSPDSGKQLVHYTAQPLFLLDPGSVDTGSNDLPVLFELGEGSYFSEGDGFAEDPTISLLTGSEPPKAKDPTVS
# Sequence of ELF4 (Q99607 whole entry): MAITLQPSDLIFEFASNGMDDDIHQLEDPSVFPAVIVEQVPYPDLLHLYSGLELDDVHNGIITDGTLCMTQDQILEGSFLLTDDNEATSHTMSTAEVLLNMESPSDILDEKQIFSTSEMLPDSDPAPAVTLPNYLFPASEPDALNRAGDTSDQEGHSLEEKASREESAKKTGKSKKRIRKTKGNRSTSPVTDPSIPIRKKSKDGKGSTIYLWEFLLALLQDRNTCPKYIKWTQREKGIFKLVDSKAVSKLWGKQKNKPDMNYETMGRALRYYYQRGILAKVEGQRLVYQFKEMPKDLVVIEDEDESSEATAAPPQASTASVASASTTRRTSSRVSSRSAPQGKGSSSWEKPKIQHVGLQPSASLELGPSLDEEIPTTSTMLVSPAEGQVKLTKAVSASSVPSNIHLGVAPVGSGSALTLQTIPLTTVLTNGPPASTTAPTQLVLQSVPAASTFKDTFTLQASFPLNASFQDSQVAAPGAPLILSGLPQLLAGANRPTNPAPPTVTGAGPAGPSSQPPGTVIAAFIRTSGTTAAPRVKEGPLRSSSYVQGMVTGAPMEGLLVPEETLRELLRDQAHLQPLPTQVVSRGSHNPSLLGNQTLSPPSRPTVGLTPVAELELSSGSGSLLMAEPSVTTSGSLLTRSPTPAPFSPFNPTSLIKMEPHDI
# Sequence of ETV5 (P41161 whole entry): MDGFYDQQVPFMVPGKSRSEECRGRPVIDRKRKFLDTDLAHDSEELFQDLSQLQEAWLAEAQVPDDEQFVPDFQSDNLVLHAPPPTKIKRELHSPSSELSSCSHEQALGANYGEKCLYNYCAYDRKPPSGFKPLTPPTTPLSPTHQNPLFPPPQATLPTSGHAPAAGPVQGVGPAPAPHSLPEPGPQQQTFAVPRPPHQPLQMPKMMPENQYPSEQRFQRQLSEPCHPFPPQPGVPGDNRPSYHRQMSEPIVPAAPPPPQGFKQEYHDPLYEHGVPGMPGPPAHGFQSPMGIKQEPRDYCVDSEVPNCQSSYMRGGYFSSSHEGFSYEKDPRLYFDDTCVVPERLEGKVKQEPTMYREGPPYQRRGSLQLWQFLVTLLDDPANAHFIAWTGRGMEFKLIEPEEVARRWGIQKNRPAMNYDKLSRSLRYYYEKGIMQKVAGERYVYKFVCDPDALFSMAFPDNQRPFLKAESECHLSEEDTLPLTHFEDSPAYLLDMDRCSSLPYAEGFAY
# Sequence of ELF1 (P32519 whole entry): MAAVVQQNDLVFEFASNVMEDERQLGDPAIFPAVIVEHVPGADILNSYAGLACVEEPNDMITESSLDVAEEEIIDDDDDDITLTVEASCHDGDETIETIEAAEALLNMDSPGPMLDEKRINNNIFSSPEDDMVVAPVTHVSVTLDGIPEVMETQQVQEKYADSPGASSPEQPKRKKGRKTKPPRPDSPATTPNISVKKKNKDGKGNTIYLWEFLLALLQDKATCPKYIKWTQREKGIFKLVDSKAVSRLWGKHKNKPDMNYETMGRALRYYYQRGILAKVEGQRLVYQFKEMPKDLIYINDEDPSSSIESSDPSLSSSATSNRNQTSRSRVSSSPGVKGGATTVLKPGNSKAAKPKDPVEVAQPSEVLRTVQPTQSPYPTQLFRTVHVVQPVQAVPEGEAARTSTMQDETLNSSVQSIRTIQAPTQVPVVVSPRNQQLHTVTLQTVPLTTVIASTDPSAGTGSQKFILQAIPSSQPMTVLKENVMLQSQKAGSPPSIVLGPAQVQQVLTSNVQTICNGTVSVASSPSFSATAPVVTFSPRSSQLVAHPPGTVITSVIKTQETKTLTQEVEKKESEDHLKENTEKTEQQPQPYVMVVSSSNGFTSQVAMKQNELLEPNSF
sequence,measurement,setting,value
TCCACG,binding signal,[1],"1.09 fold enrichment (6-mer frequency, TF over GST control)"
same,binding signal,[2],"1.08 fold enrichment (6-mer frequency, TF over GST control)"
same,binding signal,[3],"1.2 fold enrichment (6-mer frequency, TF over GST control)"
same,binding signal,[4],"1.09 fold enrichment (6-mer frequency, TF over GST control)"
same,binding signal,[5],"1.09 fold enrichment (6-mer frequency, TF over GST control)"
same,binding signal,[6],"1.06 fold enrichment (6-mer frequency, TF over GST control)"
same,binding signal,[7],"1.06 fold enrichment (6-mer frequency, TF over GST control)"
same,binding signal,[8],"1.11 fold enrichment (6-mer frequency, TF over GST control)"
same,binding signal,[9],"1.14 fold enrichment (6-mer frequency, TF over GST control)"
same,binding signal,[10],"1.04 fold enrichment (6-mer frequency, TF over GST control)"
same,binding signal,[11],"1.15 fold enrichment (6-mer frequency, TF over GST control)"
same,binding signal,[12],"1.15 fold enrichment (6-mer frequency, TF over GST control)"
same,binding signal,[13],"1.13 fold enrichment (6-mer frequency, TF over GST control)"
same,binding signal,[14],"1.13 fold enrichment (6-mer frequency, TF over GST control)"
same,binding signal,[15],"1.3 fold enrichment (6-mer frequency, TF over GST control)"
same,binding signal,[16],"1.02 fold enrichment (6-mer frequency, TF over GST control)"
same,binding signal,[17],"1.08 fold enrichment (6-mer frequency, TF over GST control)"
